# Reference: ChEMBL document CHEMBL1157539, “Thousands of chemical starting points for antimalarial lead identification” (Nature, 2010)
# Key:
# Format in all cases: functional
# [1] = tested on: Plasmodium falciparum; assay: GSK_TCMDC: Inhibition of Plasmodium falciparum 3D7 in whole red blood cells, using parasite LDH activity as an index of growth. Test compounds present at 2uM
# [2] = tested on: Plasmodium falciparum; assay: GSK_TCMDC: Inhibition of Plasmodium falciparum Dd2 in whole red blood cells, using parasite LDH activity as an index of growth. Test compounds present at 2uM
# [3] = tested on: HepG2; assay: GSK_TCMDC: Percent inhibition of human HepG2 cell line. Test compounds present at 10uM.
SMILES,Inhibition [1] [%],Inhibition [2] [%],Inhibition [3] [%]
CO/C(=C\C=C\c1cc2cc(Cl)c(Cl)cc2[nH]1)C(=O)NC1CC(C)N(C)C(C)C1 (stereo not drawn),97,57,64
CN(C)CCNC(=O)c1ccc2c(c1)n(C1CCN(S(=O)(=O)c3ccc(-c4ccccc4)cc3)CC1)c(=O)n2CC1CCCCC1,100,66,47
Cc1ccc2[nH]c(-c3ccc(C=CC(=O)NC4CCN(Cc5ccccc5)CC4)cc3)nc2c1,100,92,9
CCOC(=O)c1ccc(NC(=O)N[C@@H](Cc2ccccc2)C(=O)NC2CCN(Cc3ccc(OCCCN(C)C)cc3)C2)cc1 (stereo partly drawn),91,8,5
CCN1C(=O)N(CCC(C)C)C2(CCN(Cc3ccc(OC)cc3O)CC2)C1=O,89,77,13
CC(C)C[C@H](Nc1ccnc(NCC2CCCCC2)n1)C(=O)NCCc1ccccc1.O=C(O)C(F)(F)F,88,66,10
O=C(Nc1cc(C(F)(F)F)cc(C(F)(F)F)c1)Nc1cc(C(F)(F)F)cc(C(F)(F)F)c1,97,100,5
COc1cc2nc(NCCc3ccccc3)nc(N(C)Cc3ccccc3)c2cc1OC,96,58,31
Cc1cc(CNCCCCCCCNCc2ccc(-c3ccccc3)cc2)ccc1O,97,6,49
Cc1cccc(C(=O)N2CCN(Cc3cccc(NC(=O)c4ccco4)c3)CC2)c1.O=C(O)C(F)(F)F,94,79,7
CN1CCC(C(=O)Nc2ccc(-c3ccc(-c4nc5cc(C(F)(F)F)ccc5[nH]4)s3)cc2)CC1,100,95,53
O=C(NCCN1CCOCC1)c1ccc(O)c(-c2cccc(C(F)(F)F)c2)c1,95,48,0
Cc1ccc(NC(=O)c2ccc(CN3CCCN(Cc4cccc(C#N)c4)CC3)cc2)cc1F.O=C(O)C(F)(F)F,98,19,49
CC[C@H](C)CNC(=O)c1cncc(-c2ccc(CNCC3CNCCCO3)cc2)c1.O=C(O)C(F)(F)F (stereo partly drawn),100,0,0
O=C(Nc1cccc(Cl)c1Cl)N[C@H]1CCN(CCCCCNC(=O)C2CC2c2ccc(Cl)c(Cl)c2)C1 (stereo partly drawn),87,0,40
O=C(Nc1cccc(C(F)(F)F)c1)c1cccc(S(=O)(=O)NCC2CCCN2CC2CCCCC2)c1.O=C(O)C(F)(F)F (stereo not drawn),97,2,6
O=C(Nc1ccc(OC2CCN(Cc3ccc(F)cc3)CC2)c(Cl)c1)c1ccc(F)cc1.O=C(O)C(F)(F)F,97,95,37
Cn1nccc1C(=O)NCCNCc1cccc(-c2ccc(-c3nc4cc(C(F)(F)F)ccc4[nH]3)cc2)c1.O=C(O)C(F)(F)F,100,98,51
O=C(Cn1c(SCc2cccc(F)c2F)cc(=O)c2ccccc21)N(CCCn1ccnc1)Cc1ccc(-c2ccc(C(F)(F)F)cc2)cc1,99,99,21
O=C(NCCCCCN1CCC(c2c[nH]c3ccccc23)CC1)Nc1ccc(I)c(Cl)c1,99,5,88
COc1ccc(Nc2nc(N)c3cc(OC)c(OC)cc3n2)cc1OC.Cl,99,5,0
